About 900 (25%) of roughly 3,600 compounds were called active. No rule for the calls is given here. A selection follows. Entries with a potency or affinity are not part of this list.
biological target: Protein Tat (Human immunodeficiency virus type 1 group M subtype B (isolate HXB2)) (UniProt P04608); experiment: inhibitors of Tat binding to TAR RNA, dose response, counter-screen for Vif-APOBEC3G degradation inhibitor project, biochemical, fluorescence polarization, FAM-labeled TAR RNA (AID 1117361); conditions: outcome: dose series up to 100 µM unless noted; series mostly up to 100 µM

Compound | outcome
CC(C)N(C(=O)CO/N=C/c1cccc([N+](=O)[O-])c1)C(C)C | inactive
C=CCOc1ccc2c(c1)C(=NO)c1cc(OCC=C)ccc1-2 | inactive
O=C(Nc1c2c(nn1-c1ccc(F)cc1)CS(=O)C2)C12CC3CC(CC(C3)C1)C2 (stereo unspecified) | inactive
CC(C)NC(=O)C1CCCN(S(=O)(=O)c2cccs2)C1 (stereo unspecified) | inactive
Cc1ccc2oc(=O)c3cnn(CC(=O)NC4CCCCC4C)c3c2c1 (stereo unspecified) | inactive
O=C(c1cnn2cccnc12)N1CCN(Cc2ccc3c(c2)OCO3)CC1 | inactive
O=C(COc1ccccc1Cl)NCCc1ccc2c(c1)OCCO2 | inactive
CC(=O)Nc1ccc(S(=O)(=O)N2CCN(CCCOc3ccccc3Cl)CC2)cc1 | inactive
CCCCn1c(C(C)NC(=O)CC)nc2ccccc21 (stereo unspecified) | inactive
COc1ccc(CNS(=O)(=O)c2cc(Br)cc3c2N(C(C)=O)C(C)C3)cc1 (stereo unspecified) | inactive
COCC(C)NC(=O)C1CC(c2cccc(Br)c2)=NO1 (stereo unspecified) | inactive
COc1ccc(C2C(C#N)=C(SCC(=O)Nc3ccc(C)cc3)NC3=C2C(=O)CC(C)(C)C3)cc1 (stereo unspecified) | inactive
COC(=O)CSC1=C(C#N)C(c2ccccc2)CC(=O)N1 (stereo unspecified) | inactive
CCCNC(=S)NC1CCCC1 | inactive
Cc1ccc(C(=O)CSc2ccccn2)cc1 | inactive
Cc1nnc(SCc2cnc(-c3ccccc3)o2)[nH]c1=O | inactive
CCOc1cc(C2NC(=O)NC(O)(C(F)(F)F)C2C(=O)c2ccccc2)ccc1OC (stereo unspecified) | inactive
CSc1nc(N2CCOCC2)c2c3c(sc2n1)CCC3 | inactive
CN(C)CCNc1ncnc2c1sc1nc(-c3ccccc3)c3c(c12)CCCC3 | inactive
Clc1ccccc1Nc1c2c(nc3ncnn13)CCC2 | inactive
CC(=O)NCc1c(Cl)cccc1-n1cccc1 | inactive
CCCS(=O)(=O)NCc1cn2c(C)csc2n1 | inactive
CN(C(=O)COc1ncnc2sccc12)c1ccccc1 | inactive

Compound | outcome
COc1ccccc1NS(=O)(=O)c1cccs1 | inactive
CCCCNc1nc2ccccc2nc1NS(=O)(=O)c1cccs1 | inactive
Cc1cc(/C=C2\SC(=S)NC2=O)c(C)n1-c1ccc(O)cc1 | inactive
Cc1cc(/C=C2\SC(=S)NC2=O)c(C)n1-c1ccccc1 | inactive
CCc1ccc(-n2c(SCc3c(C)noc3C)nnc2-c2ccncc2)cc1 | inactive
Cc1noc(C)c1C(=O)N1CCc2ccccc2C1 | inactive
CCn1c(C(=O)N2CCc3ccccc3C2)cc2sccc21 | inactive
CCC(C)(C)C1CCc2c(sc(NC(=O)c3ccoc3C)c2C(N)=O)C1 (stereo unspecified) | inactive
COc1cc(NC(=O)c2nnn(Cc3ccc(SC)cc3)c2N)cc(OC)c1 | inactive
Cc1ccc(SCC(=O)c2sc(-c3ccccc3)nc2C)cc1 | inactive [at 50 µM]
CS(=O)(=O)N(CC(=O)Nc1ccc2c(c1)OCO2)Cc1ccccc1 | inactive
COC(=O)c1ccc(Cl)c(NC(=O)CN(c2ccc3c(c2)OCO3)S(C)(=O)=O)c1 | inactive
O=C(NCc1ccc(F)cc1)c1c(O)c2cccc3c2n(c1=O)CCC3 | inactive
Cc1ccc(C(=O)Nc2nc3ccccc3n2CCN2CCCC2)cc1 | inactive
CCN1C(=O)c2c(C)nc3ccccc3c2C1=O | inactive
COCCCN1C(=O)N(c2ccc(F)cc2)C(=O)C1CC(=O)Nc1ccc(OC)cc1 (stereo unspecified) | inactive
Cc1cc(C)c([N+](=O)[O-])cc1-c1ccc(/C=N/NC(=O)c2nonc2N)o1 | inactive
O=C(NNC(=O)c1ccccc1O)c1ccc(-c2ccc([N+](=O)[O-])cc2)o1 | inactive
NC(=S)N/N=C/c1ccc(-c2cccc([N+](=O)[O-])c2)o1 | inactive
N=C(c1cccc([N+](=O)[O-])c1)N1CCCCCC1 | inactive
Cc1ccc(C(=O)OCc2cn3ccccc3n2)cc1 | inactive
COc1cccc(NC(=O)N2CCN(c3nnnn3-c3ccccc3)CC2)c1 | inactive
Cc1ccc(-n2nc(C)c3c(C)c(CCC(=O)O)c(C)nc32)cc1 | inactive

Compound | outcome
Cc1cc(=O)nc2c3ccccc3n(C(C)C(=O)NCCC(C)C)n12 (stereo unspecified) | inactive
O=C(COc1ccc(S(=O)(=O)N2CCCC2)cc1)NCCC1=CCCCC1 | inactive
CCN(CC)CCCNC(=O)c1cn(CCOC)c(=O)c2c1c1ccccc1n2C | inactive
COc1ccc(-n2nc(C(=O)NCc3ccco3)c3ccccc3c2=O)cc1 | inactive
Cc1cc(C)cc(-n2nnc(C(=O)NCc3ccco3)c2N)c1 | inactive
CC1(C)CC2(CC(c3ccccc3F)c3ccc(O)c(O)c3O2)NC(=S)N1 (stereo unspecified) | inactive
CCN1CCN(Cc2cc(=O)oc3ccc(C)cc23)CC1 | inactive
CCc1cc2c(CN3CCN(CC)CC3)cc(=O)oc2cc1O | inactive
CCc1ccc2c(CN3CCC(C(=O)OC)CC3)cc(=O)oc2c1 | inactive
C=C(Cl)COc1ccc2c(CCC)cc(=O)oc2c1 | inactive
COc1ccc(S(=O)(=O)N2CCOC2CNC(=O)C(=O)NCc2ccccn2)cc1 (stereo unspecified) | inactive
CC(C)C(C(=O)OCC(=O)c1ccc2c(c1)NC(=O)CO2)N1C(=O)c2ccccc2C1=O (stereo unspecified) | inactive
COCCNC(C)C(=O)C12CC3CC(CC(C3)C1)C2 (stereo unspecified) | inactive
Oc1ccc(/C=N/N2CCCCC2)c(O)c1O | inactive
O=C(c1cc2ccccc2o1)N1CC=C(c2ccccc2)CC1 | inactive
O=C(CCC(=O)NNc1nc2ccccc2c2nc(-c3ccccc3)nn12)NCCCN1CCOCC1 | inactive
Cc1ccc2nsnc2c1S(=O)(=O)N(CCO)Cc1cc2cc3c(cc2[nH]c1=O)OCCO3 | inactive
CCn1c(SCC(=O)NCC(=O)Nc2ccc(F)cc2)nnc1-c1ccncc1 | inactive
CCn1c(=O)cc(SCC(=O)NCc2ccc(C)o2)c2ccccc21 | inactive
Cc1cccc(OCc2nc3ccccc3c(=O)n2N)c1 | inactive
CC(=O)c1ccc(NC(=O)C(C)OC(=O)C(C)Oc2cccc(C)c2)cc1 (stereo unspecified) | inactive
Cc1ccc([N+](=O)[O-])cc1NC(=O)CCSc1ccc(Cl)cc1 | inactive
CCCn1nc(C(=O)Nc2cc(C(=O)OC)ccc2C)c2ccccc2c1=O | inactive

Compound | outcome
CCCCN1C2=C(C(=O)CC(C)(C)C2)C(c2ccccc2)C2=C1c1ccccc1C2=O (stereo unspecified) | inactive
Cc1cc(C)cc(N(C(C)C(=O)Nc2c(C)n(C)n(-c3ccccc3)c2=O)S(C)(=O)=O)c1 (stereo unspecified) | inactive
COC(=O)Cc1csc(Nc2c(C)n(C)n(-c3ccccc3)c2=O)n1 | inactive
CC1=C/C(=N\OS(=O)(=O)c2ccccc2)C=CC1=O | inactive
Cc1c(NC(=O)c2cc(-c3cccs3)on2)c(=O)n(-c2ccccc2)n1C | inactive
Cc1cc(C(=O)Nc2ccc(S(=O)(=O)Nc3onc(C)c3C)cc2)cs1 | inactive
CCOc1ccc2nc(SCc3ccc(C(=O)OC)o3)[nH]c2c1 | inactive
COC(=O)c1ccc(Cn2c(C)cc(C)[n+]2C)o1 | inactive
COc1ccccc1N1CCN(C(=O)c2ccoc2C)CC1 | inactive
COc1ccc(S(=O)(=O)N2CCN(C(=O)c3cc4c(s3)CCC4)CC2)cc1 | inactive
O=C(c1ccco1)N(CCC(c1ccccc1)c1ccco1)Cc1ccc(F)cc1 (stereo unspecified) | inactive
Cc1c(NC(=O)COC(=O)c2ccccc2Cl)c(=O)n(-c2ccccc2)n1C | inactive
Cc1cccc(OCCC(=O)Nc2c(C)n(C)n(-c3ccccc3)c2=O)c1 | inactive
CCOC(=O)Nc1cc(C)c(Cl)cc1OC | inactive
Nc1cc(C(=O)O)ccc1N1CCCCC1 | inactive
CC(C)(C)NC(=O)c1cc([N+](=O)[O-])ccc1N1CCCCC1 | inactive
Cc1ccc(Cn2c(SCC(C)C)nc3c2c(=O)n(C)c(=O)n3C)cc1 | inactive
CCn1c(C)cc(=S)c2ccccc21 | inactive
O=C(Cn1c2[n+](c3ccc(C(F)(F)F)cc31)CCCCC2)Nc1c(F)cccc1F | inactive
CCN(CC(=O)Nc1ccc(NC(C)=O)cc1)C(=O)C1CCCC1 | inactive
Cc1ccc(C(=O)Nc2nc(=O)n(C(=O)c3ccccc3C)s2)cc1 | inactive
CCS(=O)(=O)c1ccc2oc(Nc3cccc(OC)c3)nc2c1 | inactive
Cc1nn(Cc2ccccc2)c(C)c1NC(=O)Cn1nc([N+](=O)[O-])c(Cl)c1C | inactive

Compound | outcome
O=c1[nH]nc(Cc2ncc(C(F)(F)F)cc2Cl)c2ccccc12 | inactive
N#Cc1nc(COc2ccc(Cl)cc2Cl)oc1N1CCOCC1 | inactive
COc1ccc(N2CCN(c3oc(COc4ccc(Cl)cc4Cl)nc3C#N)CC2)cc1 | inactive
O=C1CN(C(=O)CSc2nnc(C3CC3)n2-c2ccccc2)c2ccccc2N1 | inactive
Cc1nc(Nc2ccc(S(N)(=O)=O)cc2)sc1C(=O)Nc1ccccc1 | inactive
O=C(Nc1cnccn1)c1csc2ccccc12 | inactive
Clc1ccc2c(c1)nc1n2CCCC1 | inactive
COc1ccc(CCNS(=O)(=O)CCNC(=O)c2ccc3c(c2)OCO3)cc1 | inactive
O=C1NCC(O)=C1C=NC12CC3CC(CC(C3)C1)C2 | inactive
CCn1ncc(/C=N/NS(=O)(=O)c2ccc(Cl)cc2)c1C | inactive
C=CCN(CC=C)S(=O)(=O)c1ccc(C(=O)Nc2nnc(COC)o2)cc1 | inactive
Cc1cccc(OCc2nc(C)cc(=O)[nH]2)c1 | inactive
O=C(CNC(=O)c1ccc(Cl)cc1Cl)OCc1nnc(-c2ccccc2Br)o1 | inactive
Clc1ccc(-c2ccc(SCc3ccccn3)nn2)cc1 | inactive
CCCOc1ccccc1C1CC(=O)NC2=C1C(=O)CCC2 (stereo unspecified) | inactive
COc1ccccc1-c1nnc(SCC(=O)NCc2c(C)c(Cl)cc(C(C)C)c2O)o1 | inactive
O=C(Cn1c(=O)[nH]c2ccccc2c1=O)N1CCN(c2cccc(Cl)c2)CC1 | inactive
N#CC(C(=O)NCc1ccco1)c1nc2ccccc2nc1N1CCOCC1 (stereo unspecified) | inactive
Cc1ccnc(-n2c(CCN3C(=O)c4ccccc4C3=O)nc3ccccc3c2=O)c1 | inactive
